Assay results taken from PubChem BioAssay (NCATS).
Records with an inconclusive call do not appear. Entries that show only a call come without a potency. Values without a mark were called inactive. Calls of active or inactive are those of the source. Calls come from the whole dose curve; as a rule, active = well fitted inhibition curve with a large enough effect; inconclusive = small, poorly fitted or top-dose-only effect; inactive = flat fitted curve, though single readings scatter.

Legend:
Assay in all cases: qHTS profiling for inhibitors of Plasmodium falciparum proliferation (AID 504749); note: nearly all actives have a fitted effect of over 60% in size
Details in all cases: P. falciparum in erythrocytes, SYBR Green DNA, 72 h; series mostly up to 28.7 µM
Dd2 = test system: Dd2
Outline: (§1)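 Each compound contacts P. falciparum-infected red blood cells for 72 h at 37 C; lysis buffer (Tris, EDTA, saponin, Triton X, SYBR Green I) is added and fluorescence measured next morning; values normalized to controls.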

ECU = test system: ECU
Outline: as §1

FAB9 = test system: FAB9
Outline: as §1

GB4 = test system: GB4
Outline: as §1

HB3 = test system: HB3
Outline: as §1

ICS = test system: ICS
Outline: as §1

JCK = test system: JCK
Outline: as §1

N140 = test system: N140
Outline: as §1

P93_24 = test system: P93_24
Outline: as §1

P94_40 = test system: P94_40
Outline: as §1
Potency is the fitted concentration of half-maximal effect.

SMILES | Potency (Dd2) | Potency (ECU) | Potency (FAB9) | Potency (GB4) | Potency (HB3) | Potency (ICS) | Potency (JCK) | Potency (N140) | Potency (P93_24) | Potency (P94_40)
CN1C(=O)C(O)N=C(c2ccccc2)c2cc(Cl)ccc21 (configuration not stated) | inactive | inactive | inactive | inactive | inactive | inactive | inactive | inactive | inactive | inactive
NNc1ccccc1 | inactive | inactive | inactive | inactive | inactive | inactive | inactive | inactive | inactive | inactive
O=C(Nc1ccc(Br)cc1)c1cc(Br)cc(Br)c1O | inactive | inactive | inactive | inactive | inactive | inactive | inactive | inactive | inactive | inactive
O=C1Nc2ccc(Cl)cc2C(c2ccccc2)=NC1O (configuration not stated) | inactive | inactive | inactive | inactive | inactive | inactive | inactive | inactive | inactive | inactive
C=CCN1C[C@H](C)N([C@H](c2ccc(C(=O)N(CC)CC)cc2)c2cccc(OC)c2)C[C@H]1C | 11.2 µM (active) |  |  |  |  | 12.6 µM (active) | inactive |  |  | 
O=C1c2ccccc2C(=O)c2ccccc21 |  |  |  |  | 11.2 µM (active) | 3.55 µM (active) | inactive |  |  | inactive
CN1C(=O)NC(=O)C(C)(C2=CCCCC2)C1=O (configuration not stated) | inactive | inactive | inactive | inactive | inactive | inactive | inactive | inactive | inactive | inactive
Clc1ccc(C(c2ccc(Cl)cc2)C(Cl)(Cl)Cl)cc1 | inactive | inactive | inactive |  | inactive |  | inactive |  | inactive | 
CCCCCCC(=O)CCCCCC/C=C/C[C@@H](O)[C@H](O)[C@@](N)(CO)C(=O)O | inactive | inactive | inactive | inactive | inactive | inactive | inactive | inactive | inactive | inactive
CN1CCC(O)(c2ccc(F)cc2)C(C(=O)c2ccc(F)cc2)C1 (configuration not stated) | inactive | inactive | inactive | inactive | inactive | inactive | inactive | inactive |  | inactive
CCOP(=S)(OCC)Oc1ccc2c(C)c(Cl)c(=O)oc2c1 | inactive | inactive | inactive | inactive | inactive |  | inactive |  |  | 11.2 µM (active)
CNC(C)(C)Cc1ccccc1 | inactive | inactive | inactive | inactive | inactive | inactive | inactive | inactive | inactive | inactive
COC1CC(=C(c2cccs2)c2cccs2)C[N+](C)(C)C1 (configuration not stated) |  | 8.91 µM (active) |  | 7.57 µM (active) | 8.91 µM (active) | 3.98 µM (active) |  | 7.94 µM (active) | 5.01 µM (active) | 2.24 µM (active)
COc1ccc2c(c1OC)C(=O)O[C@H]2[C@@H]1c2cc3c(cc2CCN1C)OCO3 |  |  |  | inactive |  |  |  |  |  | 
O=C1c2ccccc2C(=O)C1C(=O)C(c1ccccc1)c1ccccc1 | inactive | inactive | inactive |  | inactive |  | inactive | inactive | inactive | inactive
NC(=O)c1cc([N+](=O)[O-])cc([N+](=O)[O-])c1 | inactive | inactive | inactive |  | inactive |  |  |  |  | inactive
Cc1ncsc1CCCl | inactive | inactive | inactive | inactive | inactive | inactive | inactive | inactive |  | inactive

SMILES | Potency (Dd2) | Potency (ECU) | Potency (FAB9) | Potency (GB4) | Potency (HB3) | Potency (ICS) | Potency (JCK) | Potency (N140) | Potency (P93_24) | Potency (P94_40)
COc1ccc2c(c1)C13CCCC[C@@H]1C(C2)N(C)CC3 (some centres not stated) | 5.62 µM (active) |  | inactive |  | inactive |  | inactive | inactive |  | 
CCCCCCCCCC(=O)O[C@H]1CC[C@H]2[C@@H]3CCC4=CC(=O)CC[C@@H]4[C@H]3CC[C@]12C |  | inactive | inactive | inactive | inactive |  | inactive | inactive | inactive | inactive
O=C(N/N=C/c1ccc([N+](=O)[O-])o1)c1cc([N+](=O)[O-])cc([N+](=O)[O-])c1O |  |  |  |  | 1.58 µM (active) |  |  | 0.708 µM (active) | 0.1 µM (active) | 0.0794 µM (active)
O=C(O)CCCc1ccc(N(CCCl)CCCl)cc1 | inactive | inactive | inactive | inactive | inactive | inactive | inactive | inactive | inactive | inactive
C[C@](O)(CS(=O)(=O)c1ccc(F)cc1)C(=O)Nc1ccc(C#N)c(C(F)(F)F)c1 | inactive |  | inactive | inactive | inactive | inactive | inactive | inactive | inactive | inactive
C[C@]12CC[C@@H]3c4ccc(OC(=O)N(CCCl)CCCl)cc4CC[C@H]3[C@@H]1CC[C@@H]2O | inactive | inactive | inactive | inactive | inactive | inactive | inactive | inactive | inactive | inactive
COC(=O)C(c1ccccc1)C1CCCCN1 (configuration not stated) |  | inactive | inactive |  | inactive | inactive | inactive | inactive | inactive | inactive
O=c1[nH]oc2c1CCNC2 | inactive | inactive | inactive | inactive | inactive | inactive |  | inactive | inactive | inactive
CC(C)(C)NCC(O)c1cc(Cl)c(N)c(C(F)(F)F)c1 (configuration not stated) | 12.6 µM (active) | 5.01 µM (active) | inactive | 12 µM (active) |  | 4.47 µM (active) | 11.2 µM (active) | 2.82 µM (active) | 3.55 µM (active) | 
Clc1ccc2c(c1)C(c1ccccc1)=NCc1nncn1-2 | inactive | inactive | inactive | inactive | inactive | inactive | inactive | inactive | inactive | inactive
CC(C)c1cccc(C(C)C)c1O | inactive | inactive | inactive |  | inactive | inactive | inactive | inactive | inactive | inactive
CC(C)(C)NCC(O)c1ccccc1Cl (configuration not stated) | 11.2 µM (active) |  | inactive | 13.5 µM (active) |  | 7.08 µM (active) | inactive |  |  | 11.2 µM (active)
Nc1ccc([As](=O)(O)O)cc1 |  | inactive | inactive |  | inactive |  | inactive | inactive | inactive | 
CN1C[C@H](C(=O)N[C@]2(C)O[C@@]3(O)[C@@H]4CCCN4C(=O)[C@H](Cc4ccccc4)N3C2=O)C=C2c3cccc4[nH]cc(c34)C[C@H]21 | 0.141 µM (active) | 0.316 µM (active) | 6.31 µM (active) | 1.69 µM (active) | 0.447 µM (active) | 0.0398 µM (active) | 7.08 µM (active) | 0.282 µM (active) | 0.398 µM (active) | 0.251 µM (active)
COP(=S)(OC)Oc1ccc(SC)c(C)c1 | inactive | inactive | inactive | inactive | inactive | inactive |  | inactive | inactive | inactive
Cc1nnc2n1-c1ccc(Cl)cc1C(c1ccccc1)=NC2 | inactive | inactive | inactive | inactive | inactive | 8.91 µM (active) |  | inactive | inactive | 
C[C@]12CCC(=O)C=C1CC[C@@H]1[C@@H]2CC[C@]2(C)C(=O)CC[C@@H]12 | inactive |  | inactive | inactive | inactive | inactive | inactive | inactive | inactive | inactive
